Test results as given in PubChem BioAssay.

assay: binders of probe aFST on microarray, primary screen, stem cell growth factor project, biochemical, small-molecule microarray, fluorescence 635/667 (AID 1086); settings: higher = more signal;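 further: score merges 667 nm fluorescence with signal-to-noise of each printed compound spot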

**Q.** With `O=C1O[C@@H](c2ccccc2)[C@@H](c2ccccc2)N2[C@@H](c3ccc(O)cc3)[C@]3(C(=O)Nc4ccc(C#CC5=CCCCC5)cc43)[C@@H](C(=O)N3CCN(c4ncccn4)CC3)[C@H]12` as the compound, how does the composite z-score read?
**A.** 0.207

**Q.** With `CC(C)C[C@@H]1NC(=O)[C@H]2C[C@@H](C(=O)NCCCCCC[N+](C)(C)C)[C@@H](c3cccc(OCCO)c3)N2C1=O` as the compound, how does the composite z-score read?
**A.** -0.601

**Q.** Which composite z-score does the source give for `CCOC(=O)C[C@H]1[C@H](OC(=O)c2ccccc2-c2ccccc2)[C@@H](NC(=O)c2ccc3ccccc3n2)c2cc(OCCCO)ccc2N1C(=O)c1ccc2ccccc2n1` here?
**A.** 0.189

**Q.** With `C[C@H]1C2=C3C(CC[C@H]4C(OCc5ccc(F)cc5C(F)(F)F)OC[C@](C)([C@@H]34)N(C(=O)OC(C)(C)C)C2)C(CO)C1CO` (stereo not given in full) as the compound, how does the composite z-score read?
**A.** 1.72

**Q.** With `CCOc1cc(C(O)C2C=CC3C(=O)N(C)C(=O)C3N2N2CCCCC2)ccc1O` (stereo not given) as the compound, how does the composite z-score read?
**A.** 0.707

**Q.** For `C=C(COC)/C(=C/C[C@@H](OC(=O)c1ccncc1)c1cccc(OCCO)c1)c1cnc2ccccc2c1`, which composite z-score is on record?
**A.** 1.47

**Q.** For `C=C(CCCC)/C(=C/C[C@@H](OC(C)=O)c1ccc(CO)o1)c1cc(C(=O)OC)ccc1OC`, which composite z-score is on record?
**A.** 0.435

**Q.** Which composite z-score does the source give for `CC(C)(C)OC(=O)CC[C@]1(C(=O)NCCN2CCOCC2)N=C(c2ccc(OCCCO)cc2)O[C@H]1c1ccccc1N=[N+]=[N-]` here?
**A.** 0.778

**Q.** With `Cc1ccc(S[C@]2(C(=O)NCC(F)(F)F)CC(=O)N(Cc3ccccc3)[C@@H]2c2ccc(CO)cc2)cc1` as the compound, how does the composite z-score read?
**A.** -0.543

**Q.** For `COc1ccc(C#Cc2ccc3c(c2)[C@]2(C(=O)N3)[C@H](C(=O)N3CCc4cc(OC)c(OC)cc4C3)[C@H]3C(=O)O[C@H](c4ccccc4)[C@H](c4ccccc4)N3[C@@H]2c2ccc(O)cc2)cc1`, which composite z-score is on record?
**A.** 0.295

**Q.** For `CN1C(=O)[C@@]2(CCS(=O)(=O)c3ccccc3)N=C(c3ccc(OCCCO)cc3)O[C@H]2c2ccccc21`, which composite z-score is on record?
**A.** 1.09

**Q.** With `CC(C)C(=C=CC[C@@H](O)c1ccccc1OCCO)C[C@@H](O)COCc1ccccc1` as the compound, how does the composite z-score read?
**A.** 0.592

**Q.** With `COc1ccc(C(O)C2C=CC3C(=O)N(Cc4ccccc4)C(=O)C3N2n2cnnc2)c2ccccc12` (stereo not given) as the compound, how does the composite z-score read?
**A.** 0.623

**Q.** For `CCOC(=O)C[C@H]1[C@H](OC(=O)c2ccccc2-c2ccccc2)[C@@H](NC(=O)CC(C)C)c2cc(OCCCO)ccc2N1C(=O)c1ccc2ccccc2n1`, which composite z-score is on record?
**A.** 0.535

**Q.** With `C=CC[C@H](OC(=O)Nc1ccc(OC)cc1)c1ccc(O)c2ccccc12` as the compound, how does the composite z-score read?
**A.** 0.0069

**Q.** For `COc1ccc(C(O)C2C=CC3C(=O)N(c4ccccc4)C(=O)C3N2Nc2ccccc2)cc1OCc1ccccc1` (stereo not given), which composite z-score is on record?
**A.** 1.64

**Q.** With `O=C1NC(=O)C2C1C=CC(C(O)c1cc(C(F)(F)F)cc(C(F)(F)F)c1)N2Nc1ccc(Cl)cc1Cl` (stereo not given) as the compound, how does the composite z-score read?
**A.** 0.881

**Q.** For `C=CCC(OC(C)=O)[C@@H]1[C@@H](N(Cc2cc3ccccc3o2)C(=O)Cc2ccc(F)cc2)c2cc(OCCCO)ccc2N1C(=O)c1ccc2ccccc2n1` (stereo not given in full), which composite z-score is on record?
**A.** 0.0407

**Q.** For `COCCOC(=O)N1C(=O)[C@@]2(c3cc(C#CC4=CCCCC4)ccc31)[C@H](c1ccc(O)cc1)N1[C@H](c3ccccc3)[C@H](c3ccccc3)OC(=O)[C@H]1[C@@H]2C(=O)Nc1nc2ccccc2s1`, which composite z-score is on record?
**A.** 1.06

**Q.** Which composite z-score does the source give for `COCCOC(=O)N1C(=O)[C@@]2(c3cc(C#CC4(O)CCCCCC4)ccc31)[C@H](C(N)=O)[C@H]1C(=O)O[C@H](c3ccccc3)[C@H](c3ccccc3)N1[C@@H]2c1ccc(O)cc1` here?
**A.** 0.33

**Q.** For `COC(=O)[C@H](Cc1ccccc1)N1CC(/C=C/C2CC2)=C[C@@H]1[C@@H](O)Cc1ccccc1`, which composite z-score is on record?
**A.** 0.707

**Q.** For `C=C(/C(=C/C[C@@H](OC(=O)c1ccncc1)c1ccccc1OCCO)c1cc(C(=O)OC)ccc1OC)C(C)C`, which composite z-score is on record?
**A.** 0.586

**Q.** With `COc1cc(CO)cc(I)c1O[C@H]1C=C(C(=O)NCCO)C[C@@H](N(Cc2ccc(F)cc2)C(=O)C2CCCO2)[C@@H]1O` (stereo not given in full) as the compound, how does the composite z-score read?
**A.** 0.0494

**Q.** Which composite z-score does the source give for `NC(=O)NCC#Cc1ccc2c(c1)[C@]1(C(=O)N2)[C@H](c2ccc(O)cc2)N2[C@H](c3ccccc3)[C@H](c3ccccc3)OC(=O)[C@H]2[C@@H]1C(=O)Nc1nc2ccccc2s1` here?
**A.** 0.185

**Q.** For `CCOC(=O)C1=CC[C@@H](c2cc(Cl)ccc2Cl)N(S(=O)(=O)c2ccc(C)cc2)[C@H]1c1ccc(OC)cc1`, which composite z-score is on record?
**A.** 0.623

**Q.** With `COc1ccc(NN2C(C(O)c3ccccn3)C=CC3C(=O)N(C4CCCCC4)C(=O)C32)cc1` (stereo not given) as the compound, how does the composite z-score read?
**A.** 1.29

**Q.** For `COc1ccc([Si](C)(C)[C@H]2[C@H](CCO)O[C@@]3(C(=O)N(Cc4cccc(N5CCCCC5=O)c4)c4ccccc43)[C@@H]2C)cc1`, which composite z-score is on record?
**A.** 0.327

**Q.** Which composite z-score does the source give for `CCCC[C@@H]1C[C@H]1[C@@H](NC(=O)c1cccnc1)c1ccc(-c2ccccc2)cc1` here?
**A.** -1.23

**Q.** With `C=CCNC(=O)[C@@H]1[C@H]2C(=O)O[C@H](c3ccccc3)[C@H](c3ccccc3)N2[C@H](c2ccc(OCCO)cc2)[C@@]12C(=O)N(C(=O)OCCOC)c1ccc(C#CC3=CCCCC3)cc12` as the compound, how does the composite z-score read?
**A.** 0.622

**Q.** Which composite z-score does the source give for `CC(C)NC(=O)[C@@]1(C)c2ccccc2C(=O)N(C(C)C)[C@H]1c1ccc(CO)cc1` here?
**A.** -0.242

**Q.** With `COCCOC(=O)N1C(=O)[C@@]2(c3cc(C#CC4(O)CCCCCC4)ccc31)[C@H](c1ccccc1OCCO)N1[C@H](c3ccccc3)[C@H](c3ccccc3)OC(=O)[C@H]1[C@@H]2C(N)=O` as the compound, how does the composite z-score read?
**A.** 0.489

**Q.** For `O=C1c2ccccc2[C@](Cc2ccccc2I)(C(=O)NCc2ccccc2)[C@H](c2ccc(CO)cc2)N1C1CCCCC1`, which composite z-score is on record?
**A.** 0.671

**Q.** With `COC(=O)[C@@]1(Cc2ccc(OC)cc2)[C@H]2c3cc(C(=O)N(C)C)n(Cc4ccccc4)c3C[C@H]2CN1C(=O)c1ccccc1` as the compound, how does the composite z-score read?
**A.** 1.06

**Q.** For `COC(=O)[C@]1(CCS(=O)(=O)c2ccccc2)N=C(c2ccc(OCCCO)cc2)O[C@@H]1c1ccccc1CN=[N+]=[N-]`, which composite z-score is on record?
**A.** 0.284

**Q.** For `CC(C)(C)OC(=O)CC[C@]1(C(=O)N2CCOCC2)N=C(c2ccc(OCCCO)cc2)O[C@H]1c1ccccc1`, which composite z-score is on record?
**A.** 0.534
